From PubChem BioAssay (NCATS)
Inconclusive results are not listed. The source made the active and inactive calls. The call rests on the fitted dose curve; in most records, active means well fitted inhibition curve with a large enough effect; inconclusive means small, poorly fitted or top-dose-only effect; inactive means flat fitted curve, though single readings scatter.

Assays:
P94_40 = experiment: qHTS profiling for inhibitors of Plasmodium falciparum proliferation (AID 504749); further: potency means the concentration at half of the fitted maximal effect; conditions: P. falciparum in erythrocytes, SYBR Green DNA, 72 h; series mostly up to 28.7 µM
Method in brief: (§1)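 Three-day growth assay of blood-stage parasites in erythrocytes (0.3% parasitemia, 2.5% hematocrit) at 37 C, 5% CO2, quantified by SYBR Green DNA staining after overnight detergent lysis.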

PAD = experiment: as above; conditions: P. falciparum in erythrocytes, SYBR Green DNA, 72 h; series mostly up to 28.7 µM
Method in brief: as §1

PC15 = experiment: as above; conditions: P. falciparum in erythrocytes, SYBR Green DNA, 72 h; series mostly up to 28.7 µM
Method in brief: as §1

PC26 = experiment: as above; conditions: P. falciparum in erythrocytes, SYBR Green DNA, 72 h; series mostly up to 28.7 µM
Method in brief: as §1

PC49 = experiment: as above; conditions: P. falciparum in erythrocytes, SYBR Green DNA, 72 h; series mostly up to 28.7 µM
Method in brief: as §1

SC27B = experiment: as above; conditions: P. falciparum in erythrocytes, SYBR Green DNA, 72 h; series mostly up to 28.7 µM
Method in brief: as §1

TAB109 = experiment: as above; conditions: P. falciparum in erythrocytes, SYBR Green DNA, 72 h; series mostly up to 28.7 µM
Method in brief: as §1

TAB113 = experiment: as above; conditions: P. falciparum in erythrocytes, SYBR Green DNA, 72 h; series mostly up to 28.7 µM
Method in brief: as §1

TAB165 = experiment: as above; conditions: P. falciparum in erythrocytes, SYBR Green DNA, 72 h; series mostly up to 28.7 µM
Method in brief: as §1

W2 = experiment: as above; conditions: P. falciparum in erythrocytes, SYBR Green DNA, 72 h; series mostly up to 28.7 µM
Method in brief: as §1

CRL-7250 = normal cell line; experiment: Cytotoxic Profiling of Annotated Libraries Using Quantitative High-Throughput Screening (AID 1296008); conditions: Five cell lines viability, CellTiter-Glo ATP luminescence, 48-72 h; hits give low values; on max response: on the % scale 0 is the no-effect control and ±100 the full control effect
Method in brief: (§2)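 Cytotoxicity was measured as CellTiter-Glo ATP luminescence, read after 10 min at room temperature. Compound treatment of the cells lasted 48 or 72 hr at 37 degrees Celsius in a qHTS format.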

HEK293 = experiment: as above; conditions: Five cell lines viability, CellTiter-Glo ATP luminescence, 48-72 h; hits give low values
Method in brief: as §2

HaCat = experiment: as above; conditions: Five cell lines viability, CellTiter-Glo ATP luminescence, 48-72 h; hits give low values
Method in brief: as §2

KB-3-1 = experiment: as above; conditions: Five cell lines viability, CellTiter-Glo ATP luminescence, 48-72 h, hits give low values
Method in brief: as §2

NIH3T3 = experiment: as above; conditions: Five cell lines viability, CellTiter-Glo ATP luminescence, 48-72 h; hits give low values
Method in brief: as §2

MCC-13 = experiment: qHTS assay to identify novel small-molecules to repurpose for Merkel cell carcinoma treatment (AID 1296009); conditions: MCC and control cell lines, CellTiter-Glo viability, 72 h; series mostly up to 46 µM; on activity change, negative = cytotoxicity: on the % scale 0 is the no-effect control and ±100 the full control effect
Method in brief: (§3)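 After compound transfer in DMSO, plates were kept 72 hr at 37 degree celsius. Luminescent ATP signal from CellTiter-Glo served as viability measure, normalized against DMSO and no-cell controls.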

MCC-26 = experiment: as above; conditions: MCC and control cell lines, CellTiter-Glo viability, 72 h; series mostly up to 46 µM
Method in brief: as §3

MKL-1 = experiment: as above; conditions: MCC and control cell lines, CellTiter-Glo viability, 72 h; series mostly up to 46 µM
Method in brief: as §3

HEK293T = experiment: as above; conditions: MCC and control cell lines, CellTiter-Glo viability, 72 h; at 44.8 µM (top of the series) unless noted
Method in brief: as §3
Further: nearly all actives have a fitted effect of over 60% in size.

O=C(OOC(=O)c1ccccc1)c1ccccc1
inactive: Potency (P94_40) | Potency (PAD) | Potency (PC15) | Potency (PC26) | Potency (PC49) | Potency (SC27B) | Potency (TAB109) | Potency (TAB113) | Potency (TAB165) | Potency (W2) | outcome (CRL-7250) | max response (HEK293) 2.9% | max response (HaCat) -8.52% | max response (KB-3-1) -3.15% | outcome (NIH3T3) | outcome (MCC-13) | outcome (MCC-26) | outcome (MKL-1)

COc1cc(C(=O)NCCCCCC(=O)O)cc(OC)c1OC
inactive: Potency (P94_40) | Potency (PAD) | Potency (PC15) | Potency (PC26) | Potency (PC49) | Potency (SC27B) | Potency (TAB109) | Potency (TAB113) | Potency (TAB165) | max response (CRL-7250) -1.11% | outcome (HEK293) | max response (HaCat) 4.84% | max response (KB-3-1) 1.07% | max response (NIH3T3) 3.71% | outcome (HEK293T) | outcome (MCC-13) | outcome (MKL-1)

CC(O)CCCCn1c(=O)c2c(ncn2C)n(C)c1=O (stereo not drawn)
inactive: Potency (P94_40) | Potency (PAD) | Potency (PC15) | Potency (PC26) | Potency (PC49) | Potency (SC27B) | Potency (TAB109) | Potency (TAB113) | Potency (TAB165) | Potency (W2) | max response (CRL-7250) 2.98% | max response (HEK293) 0.321% | max response (HaCat) -6.07% | max response (KB-3-1) -8.11% | max response (NIH3T3) 4.47% | outcome (MCC-13) | outcome (MCC-26) | outcome (MKL-1)

NCc1ccc(S(N)(=O)=O)cc1
inactive: Potency (P94_40) | Potency (PAD) | Potency (PC15) | Potency (PC49) | Potency (SC27B) | Potency (TAB109) | max response (CRL-7250) -8.65% | outcome (HEK293) | max response (HaCat) -6.18% | max response (KB-3-1) -7.46% | max response (NIH3T3) 1.15% | outcome (HEK293T) | outcome (MCC-13) | outcome (MKL-1)

Cc1cccc(C)c1NC(=O)CC12CCCN1CCC2
inactive: Potency (P94_40) | Potency (PAD) | Potency (PC15) | Potency (PC26) | Potency (PC49) | Potency (SC27B) | Potency (TAB109) | Potency (TAB113) | Potency (TAB165) | max response (CRL-7250) 2.63% | outcome (HEK293) | max response (HaCat) -12.5% | max response (KB-3-1) -0.628% | max response (NIH3T3) -1.1% | outcome (HEK293T) | outcome (MCC-13) | outcome (MKL-1)

Cc1ccsc1/C=C/C1=NCCCN1C
inactive: max response (CRL-7250) 3.4% | max response (HEK293) -1.17% | max response (HaCat) 3.54% | max response (KB-3-1) -0.196% | outcome (NIH3T3) | outcome (MCC-13) | outcome (MCC-26) | outcome (MKL-1)

CCCCC1(COC(=O)CCC(=O)O)C(=O)N(c2ccccc2)N(c2ccccc2)C1=O
inactive: Potency (P94_40) | Potency (PAD) | Potency (PC15) | Potency (PC26) | Potency (PC49) | Potency (SC27B) | Potency (TAB109) | Potency (TAB113) | Potency (TAB165) | Potency (W2) | outcome (CRL-7250) | max response (HEK293) -6.41% | max response (HaCat) -4.26% | max response (KB-3-1) 2.02% | outcome (NIH3T3) | outcome (MCC-13) | outcome (MCC-26) | outcome (MKL-1)

CCCOC(=O)c1ccc(N)cc1
inactive: Potency (P94_40) | Potency (PAD) | Potency (PC15) | Potency (PC26) | Potency (PC49) | Potency (SC27B) | Potency (TAB109) | Potency (TAB113) | Potency (TAB165) | Potency (W2) | outcome (CRL-7250) | outcome (HEK293) | max response (HaCat) -1.1% | max response (KB-3-1) 1.99% | max response (NIH3T3) -2.69% | outcome (HEK293T) | outcome (MCC-13) | outcome (MCC-26) | outcome (MKL-1)

OC[C@@H](O)[C@@H](O)[C@H](O)[C@H](O)CO
inactive: Potency (P94_40) | Potency (PAD) | Potency (PC15) | Potency (PC26) | Potency (PC49) | Potency (SC27B) | Potency (TAB109) | Potency (TAB113) | Potency (TAB165) | Potency (W2) | max response (CRL-7250) -5.84% | outcome (HEK293) | max response (HaCat) 0.927% | max response (KB-3-1) 5.16% | max response (NIH3T3) -8.98% | outcome (HEK293T) | outcome (MCC-13) | outcome (MKL-1)

Cc1ccsc1C(=CCCN1CCC[C@@H](C(=O)O)C1)c1sccc1C
inactive: Potency (P94_40) | Potency (PAD) | Potency (PC15) | Potency (PC26) | Potency (PC49) | Potency (SC27B) | Potency (TAB109) | Potency (TAB113) | Potency (TAB165) | Potency (W2) | max response (CRL-7250) -7.41% | outcome (HEK293) | max response (HaCat) 3.8% | max response (KB-3-1) 3.88% | max response (NIH3T3) -5% | outcome (HEK293T) | outcome (MCC-13) | outcome (MCC-26) | outcome (MKL-1)

COC(=O)c1ccccc1C(=O)c1ccc(OCCN2CCCCC2)cc1
inactive: Potency (P94_40) | Potency (PAD) | Potency (PC15) | Potency (PC26) | Potency (PC49) | Potency (SC27B) | Potency (TAB109) | Potency (TAB113) | Potency (TAB165) | max response (CRL-7250) -2.25% | outcome (HEK293) | max response (HaCat) -0.875% | max response (KB-3-1) -16% | max response (NIH3T3) -3.51% | outcome (HEK293T) | outcome (MCC-13) | outcome (MKL-1)

CCCCCCCCCCOc1cc2c(=O)c(C(=O)OCC)c[nH]c2cc1OCC
inactive: outcome (CRL-7250) | outcome (HEK293) | max response (HaCat) -5.57% | max response (KB-3-1) 7.91% | max response (NIH3T3) -1.43% | outcome (HEK293T) inactive [at 4.96 µM] | activity change, negative = cytotoxicity (MCC-13) 9.19% [at 4.84 µM] | activity change, negative = cytotoxicity (MKL-1) -4.83% [at 4.84 µM]
active: Potency (P94_40) 3.2 nM | Potency (PAD) 3.5 nM | Potency (PC15) 6.3 nM | Potency (PC49) 7.9 nM | Potency (SC27B) 2.5 nM | Potency (TAB109) 2.5 nM | Potency (TAB113) 2.8 nM | Potency (TAB165) 1.3 nM | Potency (W2) 1.7 nM

O=C(CCBr)N1CCN(C(=O)CCBr)CC1
inactive: Potency (P94_40) | Potency (PAD) | Potency (PC15) | Potency (PC26) | Potency (PC49) | Potency (SC27B) | Potency (TAB109) | Potency (TAB113) | Potency (TAB165) | Potency (W2) | max response (CRL-7250) -5.81% | max response (HEK293) 0.232% | max response (HaCat) -10.3% | max response (KB-3-1) -5.88% | outcome (NIH3T3) | outcome (MCC-13) | outcome (MCC-26) | outcome (MKL-1)
